The results in this text go back to PubChem BioAssay (EPA / NIEHS).

The source made the active and inactive calls. How the source made its calls: active means hit-call score of the fitted dose curve at least 0.9, where 1 is the maximum; inactive means score below 0.9.

Read-out in assay [1]: Interleukin-1 alpha (IL1a), IL1A (gene 3552)
The experiment in a line: BSK_KF3CT_IL1a: BioMAP Diversity Plus: KF3CT Assay for Interleukin-1 alpha (IL1a) Biomarker Activity (AID 2283070). The following applies: primary human keratinocytes with fibroblasts; actives raise or lower the signal. The gist of the method:
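Readout is IL-1a level by ELISA, compared bidirectionally with DMSO as baseline. Cells: human keratinocytes co-cultured with foreskin fibroblasts, harvested 24 h post-dose.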

Read-out in assay [2]: TIMP metallopeptidase inhibitor 2 (TIMP2), TIMP2 (gene 7077)
Put plainly: BSK_KF3CT_TIMP2: BioMAP Diversity Plus: KF3CT Assay for TIMP metallopeptidase inhibitor 2 (TIMP2) Biomarker Activity (AID 2283071). The note with it: primary human keratinocytes with fibroblasts; actives raise or lower the signal. The gist of the method:
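ELISA readout of TIMP-2 in keratinocyte plus foreskin fibroblast co-cultures (human skin primary cells), 24 h post-dose. Gain or loss of signal fitted relative to DMSO.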

Read-out in assay [3]: Transforming growth factor beta 1 (TGFb1), TGFB1 (gene 7040)
Put plainly: BSK_KF3CT_TGFb1: BioMAP Diversity Plus: KF3CT Assay for Transforming growth factor beta 1 (TGFb1) Biomarker Activity (AID 2283072). The note with it: primary human keratinocytes with fibroblasts; actives raise or lower the signal. The gist of the method:
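Read-out: ELISA for TGF-b1 in keratinocyte/foreskin fibroblast human skin co-culture, 24 h after dosing; bidirectional curve fit vs DMSO baseline; gain or loss of signal scored.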

Read-out in assay [4]: C-C motif chemokine 2 (Homo sapiens) (UniProt P13500)
Put plainly: BSK_KF3CT_MCP1: BioMAP Diversity Plus: KF3CT Assay for Monocyte Chemoattractant Protein 1 (MCP1/CCL2) Biomarker Activity (AID 2283073). The note with it: primary human keratinocytes with fibroblasts; actives raise or lower the signal. Summed up: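 KF3CT skin co-culture (keratinocytes/foreskin fibroblasts), 24 h post-dose; MCP-1 by ELISA; gain/loss of signal fit bidirectionally vs DMSO baseline.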

Read-out in assay [5]: Matrix Metallopeptidase 9 (MMP9), MMP9 (gene 4318)
Put plainly: BSK_KF3CT_MMP9: BioMAP Diversity Plus: KF3CT Assay for Matrix Metallopeptidase 9 (MMP9) Biomarker Activity (AID 2283074). The note with it: primary human keratinocytes with fibroblasts; actives raise or lower the signal. Summed up:
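Values come from bidirectional fitting relative to DMSO of MMP-9 levels, which were measured by ELISA. Measurements were taken 24 h after chemical dosing of a keratinocyte and foreskin fibroblast co-culture.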

Read-out in assay [6]: urokinase plasminogen activator (uPA), PLAU (gene 5328)
The experiment in a line: BSK_KF3CT_uPA: BioMAP Diversity Plus: KF3CT Assay for urokinase plasminogen activator (uPA) Biomarker Activity (AID 2283075). The note with it: primary human keratinocytes with fibroblasts; actives raise or lower the signal. The gist of the method:
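Values derive from bidirectional fitting against DMSO controls. Keratinocyte/foreskin fibroblast co-cultures received chemical; 24 h later uPA was detected by ELISA, with SRB total-protein staining in parallel wells for overt cytotoxicity.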

Read-out in assay [7]: CD40, CD40 (gene 958)
The experiment in a line: BSK_LPS_CD40: BioMAP Diversity Plus: LPS Assay for CD40 Biomarker Activity (AID 2283076). The note with it: primary human HUVEC with PBMC; actives raise or lower the signal. The gist of the method:
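ELISA readout of CD40 in HUVEC/PBMC co-culture (BSK_LPS system), 24 h post-dosing; bidirectional curve fit, DMSO baseline; parallel SRB total-protein staining for cytotoxicity.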

Read-out in assay [8]: E-selectin (Homo sapiens) (UniProt P16581)
Put plainly: BSK_LPS_Eselectin: BioMAP Diversity Plus: LPS Assay for Eselectin Biomarker Activity (AID 2283077). The note with it: primary human HUVEC with PBMC; actives raise or lower the signal. Summed up:
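ELISA readout of E-selectin, 24 h post-dose, HUVEC + PBMC co-culture (LPS system). Gain or loss of signal vs DMSO baseline, bidirectional fit.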

Read-out in assay [9]: Interleukin-8 (IL8), CXCL8 (gene 3576)
Put plainly: BSK_LPS_IL8: BioMAP Diversity Plus: LPS Assay for Interleukin-8 (IL8) Biomarker Activity (AID 2283078). The note with it: primary human HUVEC with PBMC; actives raise or lower the signal. Summed up:
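HUVEC + PBMC co-culture, LPS-activated; test chemicals dosed, IL-8 read by ELISA at 24 h. Bidirectional curve fit vs DMSO baseline (gain or loss of signal).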

Assay [10] is described as follows: BSK_LPS_SRB: Viability Assessment in the BioMAP Diversity Plus: LPS Assay (AID 2283079).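 Further: total protein by sulforhodamine B absorbance as a cytotoxicity measure; measured one day after compound addition; fitted in both directions against DMSO so loss or gain of signal counts.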 The note with it: primary human HUVEC with PBMC. Summed up:
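HUVEC + PBMC co-culture, LPS-stimulated; compound 24 h. 10% TCA fix, 0.1% SRB stain, A560. Bidirectional fit vs DMSO.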

Read-out in assay [11]: Interleukin-1 alpha (IL1a), IL1A (gene 3552)
Put plainly: BSK_LPS_IL1a: BioMAP Diversity Plus: LPS Assay for Interleukin-1 alpha (IL1a) Biomarker Activity (AID 2283080). The note with it: primary human HUVEC with PBMC; actives raise or lower the signal. The gist of the method:
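HUVEC/PBMC co-culture, LPS system; 24 h after dosing; IL-1a by ELISA; gain or loss of signal fitted bidirectionally vs DMSO baseline.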

Read-out in assay [12]: Monocyte Chemoattractant Protein-1 (MCP1), CCL2 (gene 6347)
Put plainly: BSK_LPS_MCP1: BioMAP Diversity Plus: LPS Assay for Monocyte Chemoattractant Protein-1 (MCP1) Biomarker Activity (AID 2283081).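 On AC50: secreted MCP-1 protein quantified by ELISA in culture supernatant.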 The note with it: primary human HUVEC with PBMC; actives raise or lower the signal. Summed up:
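ELISA read-out of MCP-1 after 24 h chemical dosing of a human umbilical vein endothelial cell/peripheral blood mononuclear cell co-culture stimulated with LPS. Gain or loss of signal fitted relative to DMSO controls.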

The nature of assay [13]: BSK_LPS_PGE2: BioMAP Diversity Plus: LPS Assay for Prostaglandin E2 (PGE2) Biomarker Activity (AID 2283082).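 On AC50: secreted prostaglandin E2 measured by ELISA in LPS-stimulated co-culture.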 The following applies: primary human HUVEC with PBMC; actives raise or lower the signal. Summed up: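 ELISA read-out of PGE2 from human umbilical vein endothelial cells co-cultured with peripheral blood mononuclear cells under LPS, 24 h post-dose. Gain or loss of signal scored relative to DMSO baseline.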

Read-out in assay [14]: Macrophage colony-stimulating factor (MCSF), CSF1 (gene 1435)
Put plainly: BSK_LPS_MCSF: BioMAP Diversity Plus: LPS Assay for Macrophage colony-stimulating factor (MCSF) Biomarker Activity (AID 2283083). The following applies: primary human HUVEC with PBMC; actives raise or lower the signal. Summed up:
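HUVEC + PBMC co-culture (human primary), 24 h post-dose; M-CSF by ELISA; gain/loss of signal fitted bidirectionally vs DMSO baseline.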

Read-out in assay [15]: Tissue Factor, F3 (gene 2152)
The experiment in a line: BSK_LPS_TissueFactor: BioMAP Diversity Plus: LPS Assay for Tissue Factor Biomarker Activity (AID 2283084). The following applies: primary human HUVEC with PBMC; actives raise or lower the signal. The gist of the method: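 HUVEC/PBMC co-culture, LPS-activated; CD142 ELISA read 24 h post-dose; bidirectional curve fit vs DMSO negative control.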

Read-out in assay [16]: Tumor necrosis factor (Homo sapiens) (UniProt P01375)
Put plainly: BSK_LPS_TNFa: BioMAP Diversity Plus: LPS Assay for Tumour Necrosis Factor alpha (TNFa) Biomarker Activity (AID 2283085).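 On AC50: TNFa protein level quantified by ELISA in the co-culture.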 The following applies: primary human HUVEC with PBMC; actives raise or lower the signal. Summed up:
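HUVEC/PBMC co-culture, LPS-stimulated; 24 h post-dose; TNFa by ELISA; gain or loss of signal fitted bidirectionally vs DMSO baseline.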

Read-out in assay [17]: Vascular cell adhesion molecule 1 (VCAM1), VCAM1 (gene 7412)
The experiment in a line: BSK_LPS_VCAM1: BioMAP Diversity Plus: LPS Assay for Vascular cell adhesion molecule 1 (VCAM1) Biomarker Activity (AID 2283086). The note with it: primary human HUVEC with PBMC; actives raise or lower the signal. Summed up:
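ELISA read-out of VCAM-1 at 24 h post-dosing in an LPS-driven HUVEC/PBMC primary human co-culture; gain or loss of signal fitted bidirectionally against DMSO baseline. Cytotoxicity tracked in parallel cultures by SRB total-protein staining.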

Read-out in assay [18]: CD38, CD38 (gene 952)
Put plainly: BSK_SAg_CD38: BioMAP Diversity Plus: SAg Assay for CD38 Biomarker Activity (AID 2283087). The following applies: primary human HUVEC with PBMC; actives raise or lower the signal. The gist of the method:
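Measures CD38 on a human endothelial/PBMC co-culture driven by SEB and TSST-1, 24 h after compound exposure, using ELISA with fluorescence detection; DMSO defines baseline for bidirectional curve fitting.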

Read-out in assay [19]: CD69, CD69 (gene 969)
The experiment in a line: BSK_SAg_CD69: BioMAP Diversity Plus: SAg Assay for CD69 Biomarker Activity (AID 2283089).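 On AC50: cell surface CD69 protein quantified by ELISA with fluorescence detection.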 The note with it: primary human HUVEC with PBMC; actives raise or lower the signal. The gist of the method: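 HUVEC co-cultured with PBMC were dosed with chemical, and CD69 was measured by ELISA with fluorescence read-out 24 h later. Bidirectional curve fitting used DMSO as negative control and activity baseline.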

Tumor necrosis factor (Homo sapiens), sequence (P01375 whole entry, looked up): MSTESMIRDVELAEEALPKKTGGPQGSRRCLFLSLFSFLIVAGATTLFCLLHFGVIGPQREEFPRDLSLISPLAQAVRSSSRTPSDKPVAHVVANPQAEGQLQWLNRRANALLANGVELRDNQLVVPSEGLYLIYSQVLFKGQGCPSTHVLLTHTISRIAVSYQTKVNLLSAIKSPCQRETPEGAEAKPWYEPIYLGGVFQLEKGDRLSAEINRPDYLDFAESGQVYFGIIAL
E-selectin (Homo sapiens), sequence (P16581 whole entry, looked up): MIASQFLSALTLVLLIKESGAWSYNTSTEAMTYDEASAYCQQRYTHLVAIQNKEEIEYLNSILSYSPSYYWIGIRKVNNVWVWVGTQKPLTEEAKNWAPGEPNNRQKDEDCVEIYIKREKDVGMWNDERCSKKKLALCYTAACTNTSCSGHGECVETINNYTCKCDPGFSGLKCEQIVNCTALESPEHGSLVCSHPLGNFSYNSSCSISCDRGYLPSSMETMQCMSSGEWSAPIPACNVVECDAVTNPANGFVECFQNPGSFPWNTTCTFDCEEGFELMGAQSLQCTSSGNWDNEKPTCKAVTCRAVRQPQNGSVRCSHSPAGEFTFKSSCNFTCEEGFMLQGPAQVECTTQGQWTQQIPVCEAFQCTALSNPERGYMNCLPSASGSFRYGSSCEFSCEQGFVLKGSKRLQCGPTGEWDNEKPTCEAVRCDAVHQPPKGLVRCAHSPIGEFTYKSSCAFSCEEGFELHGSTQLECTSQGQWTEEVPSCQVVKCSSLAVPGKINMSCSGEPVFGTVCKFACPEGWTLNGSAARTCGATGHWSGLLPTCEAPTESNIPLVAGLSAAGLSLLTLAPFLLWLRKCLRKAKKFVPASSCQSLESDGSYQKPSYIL

Usually AC50 stands for the midpoint of the concentration-response curve, whichever way the signal moves. As for `C#CCC1=C(C)C(OC(=O)C2C(C=C(C)C)C2(C)C)CC1=O` (configuration not stated), the outcome in assay [1], in [2], in [3], in assay [4], in [5] and in [6] was inactive. Further, the outcome in assay [15] was inactive. For the same molecule, the AC50 is 20 µM (active) in assay [7]; 28.4 µM (active) in assay [8]; 26.7 µM (active) in assay [9]; 29.1 µM (active) in [10]; 31.9 µM (active) in [11]; 33.4 µM (active) in assay [12]. Also, the concentration at half-maximal activity (AC50) in assay [13] was 3.87 µM (active); in assay [14] it was 23.4 µM (active); in assay [16] it was 32.9 µM (active); in assay [17], 14.8 µM (active); in assay [18], 33.7 µM (active); in [19] it was 29.8 µM (active).
As for `COP(=O)(NC(C)=O)SC` (configuration not stated), the result in assay [1], in [2], in assay [3], in [4], in assay [5] and in assay [6] was inactive. Further, the outcome in assay [7], in [8], in assay [9], in assay [10], in [11] and in assay [12] was inactive. Moreover, the result in assay [13], in assay [14], in assay [15], in assay [16], in assay [17] and in assay [18] was inactive. Moreover, in assay [19], the result was inactive.
For the molecule `CCNc1nc(Cl)nc(NC(C)(C)C#N)n1`, the outcome in assay [1], in [2], in assay [3], in assay [4], in assay [5] and in assay [6] was inactive. The outcome in assay [7], in [8], in assay [9], in assay [10], in assay [11] and in assay [12] was inactive. Moreover, the outcome in assay [13], in assay [14], in assay [15], in assay [17], in assay [18] and in [19] was inactive. For the same molecule, the AC50 in [16] was 3.97 µM (active).
